The record followed here is PubChem BioAssay (NCATS).

Results filed as inconclusive are left out. Unmarked numbers belong to inactive results. Activity calls are given as the source filed them. Calls come from the whole dose curve; as a rule, active = well fitted curve in the direction sought with a large enough effect; inconclusive = small, poorly fitted or top-dose-only effect, or another doubt; inactive = no such curve, though single readings can be large; an effect the other way counts as inactive or inconclusive.

Assay [1] can be described thus: Drug repurposing screens with cells derived from glioblastoma tumor samples (AID 1345199). For activity, negative = cell killing: % is set by controls: 0 for no effect and ±100 for the full control effect. Note: nearly all actives have a fitted effect of over 40% in size. To be noted: GBM patient neurospheres viability, ATP luminescence, 48 h. Summed up:
(§1)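 Primary testing used CD133+ neurospheres from four GBM patients, seven concentrations, 48 h exposure and ATP-based viability; confirmation added three slower-growing patient lines.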

Assay [2] has as its system HeLa. The experiment in a line: Primary qHTS to identify gynecologic anti-cancer compounds using libraries of approved drugs and bioactive compounds (AID 1345084). Note: nearly all actives have a fitted effect of over 55% in size. The conditions noted are these: Gynecologic cancer cell panel viability, ATPlite luminescence, 48 h; series mostly up to 57.5 µM. An outline of the steps:
(§2)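 Cytotoxicity screen measuring ATP content by luciferase luminescence. Each compound is applied at five concentrations for 48 h at 37 C with 5% CO2.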

Assay [3] deals with JEG-3. Described as above. The conditions noted are these: Gynecologic cancer cell panel viability, ATPlite luminescence, 48 h; series mostly up to 57.5 µM. Summed up: as §2
For orientation: Cellular ATP, detected with luciferase, serves as a proxy for viable cell number.

For assay [4], the system named is Tov-21-G. The description is as above. The conditions noted are these: Gynecologic cancer cell panel viability, ATPlite luminescence, 48 h; series mostly up to 57.5 µM. An outline of the steps: as §2
Assay [5] relates to astro (control astrocytes). The assay is described as follows: Drug repurposing screens with cells derived from glioblastoma tumor samples (AID 1345199). For activity, negative = cell killing: % is set by controls: 0 for no effect and ±100 for the full control effect. Note: nearly all actives have a fitted effect of over 40% in size. The conditions noted are these: viability, ATP luminescence, 48 h; series mostly up to 45.9 µM. An outline of the steps:
as §1

In assay [6] the test system is OV90. The experiment in a line: Primary qHTS to identify gynecologic anti-cancer compounds using libraries of approved drugs and bioactive compounds (AID 1345084). Note: nearly all actives have a fitted effect of over 55% in size. To be noted: Gynecologic cancer cell panel viability, ATPlite luminescence, 48 h; series mostly up to 57.5 µM. An outline of the steps: as §2
Background: In qHTS, concentration-response curves come from the screen itself.

Assay [7] relates to PA-1. Described as above. The conditions noted are these: Gynecologic cancer cell panel viability, ATPlite luminescence, 48 h; series mostly up to 57.5 µM. An outline of the steps:
as §2

Assay [8] in a line: qHTS assay to identify inhibitors of the type 1 interferon - major histocompatibility complex class I in skeletal muscle: Counter screen cell viability and HiBit confirmation (AID 1347412). Note: nearly all actives have a fitted effect of over 60% in size. To be noted: iHSKM muscle cells + IFN-b, HiBiT or CellTiter-Glo, 24 h; Potency: HiBiT unless noted; Viability, at 45.9 µM (top of the series). An outline of the steps:
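After 24 h with human IFN-beta (4 ng/ml) and compound titrations (top 46 uM final, 1:3, 12 points), HLA-B HiBit myoblasts were lysed for either Nano-Glo HiBiT luminescence or CellTiter Glo viability on paired plates.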

In assay [9] the test system is SKOV3. The experiment in a line: Primary qHTS to identify gynecologic anti-cancer compounds using libraries of approved drugs and bioactive compounds (AID 1345084). Note: nearly all actives have a fitted effect of over 55% in size. To be noted: Gynecologic cancer cell panel viability, ATPlite luminescence, 48 h; series mostly up to 57.5 µM. Summed up:
as §2

Setting [10] is: at 45.9 µM (top of the series), tumour line B.
The mark [11] stands for this setting: at 45.9 µM (top of the series), tumour line D.
Setting [12] is: at 46 µM (top of the series), tumour line A.
The mark [13] stands for this setting: at 46.1 µM (top of the series), tumour line C.
Potency is the fitted concentration of half-maximal effect.

For the compound `Nc1cc(Cl)c(NC2=NCCN2)c(Cl)c1`, the activity, negative = cell killing in assay [1] (setting [10]) was -8.4%; in assay [1] (setting [11]), -1.45%; in [1] (setting [12]), -27.8%; in [1] (setting [13]) it was -9.7%.

Regarding `C[C@]12CC[C@@H]3c4ccc(O)cc4CC[C@H]3[C@@H]1CC[C@@H]2O`, the values for the activity, negative = cell killing in assay [1] (setting [10]) and in [1] (setting [13]) were -16.2% and -20.5%, respectively. Also, the Potency in assay [1] (tumour line A) is 31.6 µM (active).

With `O=c1c(-c2ccccc2)c1-c1ccccc1`, the Potency entry in assay [2], in [3] and in assay [4] was “inactive” each time. Besides, the Potency in [5] was 12.6 µM (active).

In the case of `O=C1CCC(c2ccc(-n3ccnc3)cc2)=NN1`, the values for the activity, negative = cell killing in assay [1] (setting [10]), in [1] (setting [11]) and in assay [1] (setting [13]) were -6.09%, -6.36% and -27.3%, respectively. Also, the Potency result in assay [5] was “inactive”.

For the compound `CCCCC(CC)CN=C(N)NC(N)=NCCCCCCN=C(N)NC(N)=NCC(CC)CCCC` (configuration not stated), the Potency is 17.8 µM (active) in assay [2]; 20 µM (active) in assay [6]; 10 µM (active) in [7]; 17.8 µM (active) in assay [4]; 11.2 µM (active) in assay [5]; 22.2 µM [Viability] (active) in assay [8].

On to `CCN(CC)CCOc1ccc(C(O)(Cc2ccc(Cl)cc2)c2ccc(C)cc2)cc1` (configuration not stated), for which the Potency entry in [2] and in assay [3] was “inactive” throughout. The Potency in assay [6] is 17.8 µM (active); in assay [5], 22.4 µM (active).

Consider `Oc1ccc(Cl)cc1Sc1cc(Cl)ccc1O`, for which the Potency result in [6] and in assay [9] was “inactive” each time. The Potency in assay [5] was 7.94 µM (active).

Regarding `CC(C)C[C@H]1C(=O)N2CCC[C@H]2[C@]2(O)O[C@](NC(=O)[C@@H]3C=C4c5cccc6[nH]c(Br)c(c56)C[C@H]4N(C)C3)(C(C)C)C(=O)N12`, the values for the activity, negative = cell killing in assay [1] (setting [10]) and in assay [1] (setting [13]) were -7.46% and 12.4%, respectively. Moreover, in assay [1] (tumour line A), the Potency is 2.24 µM (active). Moreover, the Potency result in [5] is “inactive”.

For `CC(=O)O[C@H]1C[C@@H]2CC[C@@H]3[C@H](CC[C@@]4(C)[C@H]3C[C@H]([N+]3(C)CCCCC3)[C@@H]4OC(C)=O)[C@@]2(C)C[C@@H]1[N+]1(C)CCCCC1`, the activity, negative = cell killing in assay [1] (setting [10]) is 7.88%; in assay [1] (setting [11]) it was -21.6%; in [1] (setting [12]) it was -27.9%; in assay [1] (setting [13]), -11.1%. For the same compound, in assay [5], the Potency result is “inactive”.

With `CCCn1c(=O)[nH]c(=O)c2[nH]cnc21`, the activity, negative = cell killing is -19.3% in assay [1] (setting [10]), 9.35% in [1] (setting [11]), -17.3% in assay [1] (setting [12]) and -18.8% in assay [1] (setting [13]). For the same compound, the Potency result in assay [5] is “inactive”.
